Values joined by “and” are separate entries in the source; they are usually repeats but may differ in a detail not shown here. Identical values can stand only once. Results filed as inconclusive are left out. More than one record can exist for a structure, and the calls need not agree. Active and inactive are the calls of the source.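 The calls were made as follows, unless noted: active = normalized viability below 100% at a tested concentration; inactive = the rest.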
How the values were obtained:
[1] = viability loss in pontine glioma line – cell-based, SU-DIPG-XVII, MIPE5.0, CellTiter-Glo, qHTS, dose response (AID 1347060; cut-off not given, nearly all actives have AC50 up to about 26 µM;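 as to AC50: cells exposed to compound for 48 hours before viability readout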); conditions: CellTiter-Glo ATP luminescence
[2] = viability loss in pontine glioma line – cell-based, SU-DIPG-XIII, MIPE4.0, CellTiter-Glo, qHTS, dose response (AID 1347061; cut-off not given, nearly all actives have AC50 up to about 37 µM;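 also: cells exposed to compound for 48 hours before readout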); conditions: CellTiter-Glo ATP luminescence
[3] = viability loss in pontine glioma line – cell-based, JHH-DIPG-1, MIPE4.0, CellTiter-Glo, qHTS, dose response (AID 1347062; cut-off not given, nearly all actives have AC50 up to about 27 µM;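 as to AC50: cells exposed to compound for two days before readout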); conditions: JHH-DIPG-1 viability, CellTiter-Glo ATP luminescence
[4] = viability loss in pontine glioma line – cell-based, SU-DIPG-IV, MIPE4.0, CellTiter-Glo, qHTS, dose response (AID 1347063; cut-off not given, nearly all actives have AC50 up to about 30 µM;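 also: compound exposure lasted 48 hours before the viability readout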); conditions: CellTiter-Glo ATP luminescence
[5] = viability loss in pontine glioma line – cell-based, SU-DIPG-XIII, MIPE5.0, CellTiter-Glo, qHTS, dose response (AID 1347064; cut-off not given, nearly all actives have AC50 up to about 23 µM;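 as to AC50: cells exposed to compound for 48 hours before the viability read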); conditions: CellTiter-Glo ATP luminescence
[6] = viability loss in pontine glioma line – cell-based, SU-DIPG-XXV, MIPE5.0, CellTiter-Glo, qHTS, dose response (AID 1347065; cut-off not given, nearly all actives have AC50 up to about 26 µM;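 also: cells exposed to compound for 48 hours before ATP readout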); conditions: CellTiter-Glo ATP luminescence
[7] = growth inhibition of DIPG cells – cell-based, MIPE4.0 library, CellTiter-Glo luminescence, qHTS (AID 1347066; cut-off not given, nearly all actives have AC50 up to about 30 µM;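 also: cells exposed to compound for 48 hours before readout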); conditions: SU-DIPG-VI viability, CellTiter-Glo ATP luminescence
[8] = JHH-DIPG-1 glioma cell viability, MIPE5.0 library, CellTiter-Glo luminescence, qHTS (AID 1347067; cut-off not given, nearly all actives have AC50 up to about 26 µM;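 also: cells exposed to compound for 48 hours before readout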); conditions: JHH-DIPG-1 glioma viability, CellTiter-Glo ATP luminescence
[9] = viability loss with induced miR-34 in A549 – imaging, A549 dox-inducible miR-34, nuclei and caspase counts, primary screen (AID 1347080;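 active = compounds whose cell count with miR-34 switched on is under 0.7 times the count with it off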); conditions: A549 miR-34 inducible, Hoechst nuclei count, 48 h
[10] = compounds altering HSF1 focus formation in cells – imaging, Selleck Cancer Library (AID 1347162; in the data active = plate-normalised HSF1 focus index below about 0.46); conditions: human cells, HSF1 nuclear foci imaging, at 10 µM; SSMD: measured here: HSF1 foci SSMD mean; cell count: measured here: cell number; plate-normalised HSF1 focus index: stronger effect = lower value
[11] = MELAS cybrid and Rieske KO viability enhancers – cell-based, MELAS cybrids, Rieske KO mouse fibroblasts, CellTiter-Glo, primary screen (AID 1508586;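 active = mean z-score across replicates of 1.96 or higher in either the MELAS or the Rieske mutant cell line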;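 also: z relative to plate mean and SD of compound and empty wells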); conditions: low glucose
[12] = drug combination growth inhibition, ovarian cancer – cell-based, oncology-focused library, rucaparib conditional, profiling panel (AID 1508598); conditions: patient-derived ovarian cancer cells, CellTiter-Glo viability, 144 h, stronger effect = lower value
[13] = growth inhibition of DIPG cells – cell-based, MIPE5.0 library, qHTS (AID 1347068; cut-off not given, nearly all actives have IC50 up to about 30 µM;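 as to IC50: cells exposed to compound for 48 hours before viability readout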); conditions: SU-DIPG-XXV viability
[14] = stronger effect = lower value, cell number ratio, induced over uninduced
[15] = measured here: relative caspase fold change +Dox/-Dox
[16] = measured here: total cells with miR-34 induction, stronger effect = lower value
[17] = measured here: total cells without miR-34 induction
[18] = MELAS cybrid survival, CellTiter-Glo 48 h, stronger effect = higher value
[19] = Rieske KO mouse fibroblast survival, CellTiter-Glo 72 h
[20] = at 0.000305 µM, OCI-C5x cells, with rucaparib 10 µM, 100% = cells with rucaparib alone
[21] = at 0.000305 µM, OCI-C5x cells, without rucaparib
[22] = at 0.000305 µM, OCI-P5x cells, with rucaparib 20 µM, 100% = cells with rucaparib alone
[23] = at 0.000305 µM, OCI-P5x cells, without rucaparib
[24] = at 0.00122 µM, OCI-C5x cells, with rucaparib 10 µM, 100% = cells with rucaparib alone
[25] = at 0.00122 µM, OCI-C5x cells, without rucaparib
[26] = at 0.00122 µM, OCI-P5x cells, with rucaparib 20 µM, 100% = cells with rucaparib alone
[27] = at 0.00122 µM, OCI-P5x cells, without rucaparib
[28] = at 0.00488 µM, OCI-C5x cells, with rucaparib 10 µM, 100% = cells with rucaparib alone
[29] = at 0.00488 µM, OCI-C5x cells, without rucaparib
[30] = at 0.00488 µM, OCI-P5x cells, with rucaparib 20 µM, 100% = cells with rucaparib alone
[31] = at 0.00488 µM, OCI-P5x cells, without rucaparib
[32] = at 0.0195 µM, OCI-C5x cells, with rucaparib 10 µM, 100% = cells with rucaparib alone
[33] = at 0.0195 µM, OCI-C5x cells, without rucaparib
[34] = at 0.0195 µM, OCI-P5x cells, with rucaparib 20 µM, 100% = cells with rucaparib alone
[35] = at 0.0195 µM, OCI-P5x cells, without rucaparib
[36] = at 0.0781 µM, OCI-C5x cells, with rucaparib 10 µM, 100% = cells with rucaparib alone
[37] = at 0.0781 µM, OCI-C5x cells, without rucaparib
[38] = at 0.0781 µM, OCI-P5x cells, with rucaparib 20 µM, 100% = cells with rucaparib alone
[39] = at 0.0781 µM, OCI-P5x cells, without rucaparib
[40] = at 0.313 µM, OCI-C5x cells, with rucaparib 10 µM, 100% = cells with rucaparib alone
[41] = at 0.313 µM, OCI-C5x cells, without rucaparib
[42] = at 0.313 µM, OCI-P5x cells, with rucaparib 20 µM, 100% = cells with rucaparib alone
[43] = at 0.313 µM, OCI-P5x cells, without rucaparib
[44] = at 1.25 µM, OCI-C5x cells, with rucaparib 10 µM, 100% = cells with rucaparib alone
[45] = at 1.25 µM, OCI-C5x cells, without rucaparib
[46] = at 1.25 µM, OCI-P5x cells, with rucaparib 20 µM, 100% = cells with rucaparib alone
[47] = at 1.25 µM, OCI-P5x cells, without rucaparib
[48] = at 5 µM, OCI-C5x cells, with rucaparib 10 µM, 100% = cells with rucaparib alone
[49] = at 5 µM, OCI-C5x cells, without rucaparib
[50] = at 5 µM, OCI-P5x cells, with rucaparib 20 µM, 100% = cells with rucaparib alone
[51] = at 5 µM, OCI-P5x cells, without rucaparib

CN1CCN(c2ccc3nc(-c4c(N)c5c(F)cccc5[nH]c4=O)[nH]c3c2)CC1
3.68 (active) and -0.215 (inactive): z-score [11, 18]
744 and 794: cell count [9, 16]
0.308 and 0.757: fold change [9, 15]
active: AC50 [1] 525 nM | AC50 [2] 2960 nM | AC50 [3] 26400 nM | AC50 [4] 23500 nM | AC50 [5] 1050 nM | AC50 [6] 468 nM | AC50 [7] 20900 nM | AC50 [8] 11800 nM | viability [12, 34] 99.7% | viability [12, 35] 76.1% | viability [12, 47] 90.6% | viability [12, 48] 3.71% | viability [12, 49] 73% | viability [12, 50] 42.5% | viability [12, 51] 50%
472 and 732: cell count [9, 17]
5510: cell count [10]
-9.43: SSMD [10]
inactive: fold change [9, 14] 1.57 and 1.08 | plate-normalised HSF1 focus index [10] 0.516 | viability [12, 20] 112% | viability [12, 21] 107% | viability [12, 22] 123% | viability [12, 23] 105% | viability [12, 24] 111% | viability [12, 25] 104% | viability [12, 26] 118% | viability [12, 27] 107% | viability [12, 28] 121% | viability [12, 29] 115% | viability [12, 30] 136% | viability [12, 31] 109% | viability [12, 32] 104% | viability [12, 33] 112% | viability [12, 36] 118% | viability [12, 37] 143% | viability [12, 38] 133% | viability [12, 39] 107% | viability [12, 40] 125% | viability [12, 41] 119% | viability [12, 42] 129% | viability [12, 43] 104% | viability [12, 44] 148% | viability [12, 45] 127% | viability [12, 46] 123%
-0.494 and -0.354: z-score [11, 19]

Cc1cc(Nc2cc(N3CCN(C)CC3)nc(/C=C/c3ccccc3)n2)n[nH]1
inactive: viability [12, 20] 120% | viability [12, 21] 103% | viability [12, 22] 101% | viability [12, 24] 106% | viability [12, 25] 107% | viability [12, 26] 110% | viability [12, 27] 108% | viability [12, 28] 113% | viability [12, 29] 104% | viability [12, 30] 118% | viability [12, 31] 114% | viability [12, 32] 115% | viability [12, 33] 116% | viability [12, 34] 109% | viability [12, 35] 107% | viability [12, 36] 110% | viability [12, 38] 103% | viability [12, 39] 107% | viability [12, 40] 110% | viability [12, 41] 112%
active: AC50 [1] 1050 nM | AC50 [2] 12100 nM | AC50 [3] 27000 nM | AC50 [4] 13600 nM | AC50 [5] 2090 nM | AC50 [6] 1050 nM | AC50 [7] 13600 nM | AC50 [8] 4680 nM | IC50 [13] 2630 nM | viability [12, 23] 97.8% | viability [12, 37] 95.9% | viability [12, 42] 87.9% | viability [12, 43] 93.6% | viability [12, 44] 90.9% | viability [12, 45] 93.3% | viability [12, 46] 74% | viability [12, 47] 56.9% | viability [12, 48] 95.4% | viability [12, 49] 54.2% | viability [12, 50] 3.53% | viability [12, 51] 6.43%

O=C1c2ccccc2-[n+]2ccc3c([nH]c4ccccc43)c21
active: AC50 [1] 2350 nM | AC50 [2] 2640 nM | AC50 [3] 743 nM | AC50 [4] 2090 nM | AC50 [5] 2350 nM | AC50 [6] 2630 nM | AC50 [7] 1660 nM | AC50 [8] 2350 nM

COC(=O)N1CCN(Cc2cccc(NC(=O)Nc3ccc(C)nc3)c2F)CC1
1.41: fold change [9, 15]
0.371: z-score [11, 19]
9170: cell count [9, 16]
9680: cell count [9, 17]
inactive: outcome [1] | outcome [2] | outcome [3] | outcome [4] | outcome [5] | outcome [6] | outcome [7] | outcome [8] | fold change [9, 14] 0.947 | z-score [11, 18] -0.446

O=C(NOCC(O)CO)c1cc(Br)c(F)c(F)c1Nc1ccc(I)cc1F (stereo unspecified)
-0.494: z-score [11, 19]
3720: cell count [9, 17]
active: AC50 [1] 2090 nM | AC50 [2] 2640 nM | AC50 [3] 16600 nM | AC50 [4] 20900 nM | AC50 [5] 1480 nM | AC50 [6] 3720 nM | AC50 [8] 468 nM
3740: cell count [9, 16]
1.08: fold change [9, 15]
inactive: outcome [7] | fold change [9, 14] 1.01 | z-score [11, 18] -0.561

CC(C)(O)c1cc2nc(-c3cnc(N)nc3)nc(N3CCOCC3)c2s1
active: AC50 [1] 1180 nM | AC50 [2] 590 nM | AC50 [3] 833 nM | AC50 [4] 52.6 nM | AC50 [5] 1050 nM | AC50 [6] 417 nM | AC50 [7] 148 nM | IC50 [13] 1180 nM

O=C1c2cccc(O)c2C(=O)c2c(O)cc(CO)cc21
8280: cell count [9, 17]
inactive: outcome [1] | outcome [2] | outcome [3] | outcome [4] | outcome [5] | outcome [6] | outcome [8] | outcome [13] | fold change [9, 14] 0.954 | z-score [11, 18] -0.27
7900: cell count [9, 16]
0.691: fold change [9, 15]
0.836: z-score [11, 19]

CC(=O)O[C@H]1C[C@@H]2CC[C@@H]3[C@H](CC[C@@]4(C)[C@H]3C[C@H]([N+]3(C)CCCCC3)[C@@H]4OC(C)=O)[C@@]2(C)C[C@@H]1[N+]1(C)CCCCC1
0.886 and 0.709 and 0.967: fold change [9, 15]
-1.19 and -0.284: z-score [11, 19]
9560 and 9410 and 11300: cell count [9, 17]
inactive: outcome [1] | outcome [2] | outcome [3] | outcome [4] | outcome [5] | outcome [6] | outcome [7] | outcome [13] | fold change [9, 14] 1.08 and 0.979 and 0.882 | z-score [11, 18] -0.0905 and -0.925
10300 and 9210 and 9980: cell count [9, 16]

O=C(/C=C/c1ccc(/C=C/C(=O)Nc2ccc(C3=NCCN3)cc2)cc1)Nc1ccc(C2=NCCN2)cc1
6050: cell count [9, 17]
active: AC50 [1] 2350 nM
1.21: fold change [9, 15]
inactive: outcome [2] | outcome [3] | outcome [4] | outcome [5] | outcome [6] | outcome [7] | outcome [8] | fold change [9, 14] 1.13
6840: cell count [9, 16]

COc1ccnc2[nH]cc(C(=O)C(=O)N3CCN(C(=O)c4ccccc4)C[C@H]3C)c12
inactive: outcome [1] | outcome [2] | outcome [3] | outcome [4] | outcome [5] | outcome [6] | outcome [8] | outcome [13]

CN[C@@H]1C[C@H]2O[C@@](C)([C@@H]1OC)n1c3ccccc3c3c4c(c5c6ccccc6n2c5c31)C(=O)N[C@H]4O
active: AC50 [1] 135 nM | AC50 [2] 590 nM | AC50 [3] 187 nM | AC50 [4] 1320 nM | AC50 [5] 85.5 nM | AC50 [6] 30.3 nM | AC50 [7] 296 nM | AC50 [8] 38.2 nM | IC50 [13] 605 nM

Source: PubChem BioAssay
